Screening data: PubChem BioAssay, National Center for Advancing Translational Sciences (NCATS)
An excerpt weighted towards active compounds, which were near 11% of everything screened.
L3MBTL1 block = L3MBTL1 (human) inhibition. Q9Y468. AlphaScreen L3MBTL1–H3K9me1 peptide binding. Potency, µM (doses to about 57.1 µM), most hits filed as inhibitors. 230,000 compounds, 0.66% hits; further: nearly all actives have a fitted effect of over 60% in size
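Displacement of a biotinylated histone H3(1-15) peptide monomethylated at Lys9 (75 nM) from L3MBTL1 (50 nM) was measured by AlphaScreen after a 30 min room-temperature compound incubation; cefsulodin titration served as intraplate control.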
HP1b chromo inh = inhibitors of HP1-beta chromodomain binding to methylated histone tails | P83916 | AlphaScreen HP1-beta / biotin-H3K9me3 peptide binding | Potency, µM (titrated, usually from 114 µM), most hits filed as inhibitors | 390,000 compounds, 0.56% hits; further: nearly all actives have a fitted effect of over 70% in size
Target sequence (P83916 whole entry, looked up): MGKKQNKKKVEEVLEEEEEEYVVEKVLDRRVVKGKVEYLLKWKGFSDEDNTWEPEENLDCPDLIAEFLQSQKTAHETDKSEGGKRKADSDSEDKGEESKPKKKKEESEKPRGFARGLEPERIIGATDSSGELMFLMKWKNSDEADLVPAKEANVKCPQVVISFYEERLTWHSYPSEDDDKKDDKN
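AlphaScreen: HP1-beta (50 nM) preformed 30 min with biotin-H3(1-18)K9me3 peptide (50 nM) in PBS pH 7.4, 0.01% Tween-20. Compound added for 30 min at RT, then streptavidin donor/nickel chelate acceptor beads (10 ug/mL) for 30 min.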
BAZ2B inh = BAZ2B (human) inhibition | Q9UIF8 | AlphaScreen BAZ2B-H3K14Ac peptide displacement | Potency, µM (top dose mostly 114 µM), hits mostly inhibitors | 360,000 compounds, 4.4% hits; further: nearly all actives have a fitted effect of over 60% in size
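BAZ2B (50 nM) with biotin-H3(5-23)K14Ac peptide (50 nM) in PBS pH 7.4, 0.01% Tween-20, preformed 30 min, then compound 30 min at room temperature; top concentration 110uM. AlphaScreen streptavidin donor/nickel chelate acceptor beads (10 ug/mL final), 20 min dark, signal read.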
JMJD2A Tudor = blocks the human JMJD2A Tudor domain | AlphaScreen JMJD2A-Tudor / H3K4me3 peptide binding | 390,000 compounds, 4.4% hits | Potency, µM (top dose mostly 114 µM), most hits filed as inhibitors | O75164; further: nearly all actives have a fitted effect of over 50% in size
G9a block = inhibitors of human histone lysine methyltransferase G9a; Q96KQ7; G9a H3K9 monomethylation, AlphaScreen, 2 h; Potency, µM (doses to about 102 µM), most hits filed as inhibitors; 350,000 compounds, 8.8% hits; AID 504332; further: nearly all actives have a fitted effect of over 75% in size
Target sequence (Q96KQ7 913-1193 limits assumed): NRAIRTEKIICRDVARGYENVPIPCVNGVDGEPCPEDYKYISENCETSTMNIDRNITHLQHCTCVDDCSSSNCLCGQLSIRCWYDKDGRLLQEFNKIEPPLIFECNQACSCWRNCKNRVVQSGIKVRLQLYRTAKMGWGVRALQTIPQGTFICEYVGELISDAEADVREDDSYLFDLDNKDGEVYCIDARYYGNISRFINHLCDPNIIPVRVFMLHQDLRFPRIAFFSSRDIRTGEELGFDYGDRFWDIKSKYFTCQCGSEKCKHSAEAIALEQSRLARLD
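Enzyme 20 nM + cpd, 15 min RT; add b-H3K9 pep 500 nM / SAM 20 uM; 2 h RT; anti-H3K9me1 Ab 0.5 ug/mL + SA donor / anti-rabbit acceptor beads 20 ug/mL each, 10 min; AlphaScreen read.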
Large screens that a line does not name were inactive; ! = a repeat was not active. The call rests on the fitted dose curve; in most records, active means well fitted inhibition curve with a large enough effect; inconclusive means small, poorly fitted or top-dose-only effect; inactive means no such curve, though single readings can be large or run the other way.

COc1cc(/C=N/NC(=O)C(=O)/C=C2\NC(C)(C)Cc3ccccc32)ccc1O	HP1b chromo inh inconclusive, BAZ2B inh inconclusive, G9a block inconclusive
COc1ccc(Nc2nc3c([nH]2)c(=O)[nH]c(=O)n3C)cc1	G9a block 50.1µM
COc1ccc(NS(=O)(=O)c2ccc(N3CCOCC3)c(NC(=O)c3ccccc3Cl)c2)cc1	none
CCN(CC(=O)Nc1ccc(NC(C)=O)cc1)C(=O)CSc1ncnc2sc(C)c(C)c12	JMJD2A Tudor inconclusive, G9a block 12.6µM
COC(=O)Nc1sc2c(c1C(=O)NCc1ccco1)CCC2	L3MBTL1 block inconclusive, BAZ2B inh inconclusive, JMJD2A Tudor 56µM
Cc1ccc2c(=O)cc(CSc3ccccc3)[nH]c2c1C	none (no result: L3MBTL1 block)
CC(=O)[C@@H]1[C@@H]2C(=O)N(c3ccccc3F)C(=O)[C@@H]2[C@H]2c3ccccc3C=NN12	G9a block 50µM
COC(=O)c1[nH]c2ccc(F)cc2c1NC(=O)Nc1ccc(OC)cc1	none
COc1ccc(/C(C)=N/Nc2ccc(C(=O)O)cc2)c(OC)c1	G9a block 1.6µM
Cc1cc(=O)oc2cc(NC(=S)NCc3ccccn3)ccc12	BAZ2B inh inconclusive, G9a block 39.8µM
CCNc1c(NS(=O)(=O)c2ccc(OC)cc2)c(=O)oc2ccccc12	none (no result: L3MBTL1 block)
COCCn1nnnc1C(c1ccc(Cl)cc1)N1CCSCC1 (configuration not stated)	BAZ2B inh inconclusive, G9a block 50µM
COc1ccc(N2CCN(S(=O)(=O)c3cc(-c4cc(C)no4)ccc3C(C)C)CC2)cc1	BAZ2B inh 10µM, G9a block 22µM (no result: L3MBTL1 block)
Cn1c(=O)[nH]c(=O)c2c1nc(N1CCCCC1)n2CCCSc1nnnn1-c1ccccc1	none
CCSc1ncc(/C=N/Nc2ccc(Cl)cc2)n1C	HP1b chromo inh 40µM, BAZ2B inh 35µM, JMJD2A Tudor 56µM, G9a block inconclusive
O=C(C1CC(c2ccccc2O)=NO1)N1CCc2ccccc2C1 (configuration not stated)	BAZ2B inh inconclusive (no result: L3MBTL1 block)
Cc1ccc(-n2cc(CN(C)Cc3nccn3C)c(-c3ccc(F)cc3)n2)cc1	HP1b chromo inh inconclusive, BAZ2B inh 20µM, JMJD2A Tudor 45µM (no result: G9a block)
COc1ccc(NC(=O)C(C)n2c(C)c3cnn(-c4ccccc4)c(=O)c3c2C)cc1Cl (configuration not stated)	none (no result: L3MBTL1 block)
O=[N+]([O-])c1cnc(N2CCCCC2)c([N+](=O)[O-])c1	HP1b chromo inh inconclusive, BAZ2B inh inconclusive, G9a block 10µM
CC(C)NCCCOc1ccc(Cl)cc1Br	HP1b chromo inh inconclusive, BAZ2B inh inconclusive, JMJD2A Tudor 32µM (no result: G9a block)
O=C(Nc1cccc([N+](=O)[O-])c1)c1ccncc1	none
COc1ccc2c(c1)c(/C=N/Nc1ccc(C(=O)O)cc1)c(C)n2C	BAZ2B inh inconclusive, JMJD2A Tudor inconclusive, G9a block 8.9µM (no result: L3MBTL1 block)
COc1ccc(Cl)cc1NC(=O)CN1C(=O)C(C)(C)c2cc(S(=O)(=O)N3CCCCC3)ccc21	none (no result: L3MBTL1 block)
COc1ccccc1NC(=O)CN1CCN(CC(=O)Nc2ccccc2F)CC1	none (no result: L3MBTL1 block, BAZ2B inh, G9a block)
Oc1ccc(CN2CCN(c3ccccc3)CC2)c2cccnc12	BAZ2B inh inconclusive, G9a block 3.2µM
CCN(CC)c1ccc(/C=C(\C#N)C(N)=S)cc1	L3MBTL1 block inconclusive, HP1b chromo inh inconclusive, BAZ2B inh 13µM, G9a block 20µM
O=C(CNCc1ccccn1)Nc1cc(C(F)(F)F)ccc1N1CCOCC1	BAZ2B inh 44.7µM, JMJD2A Tudor 44.7µM
C/C(=N/NS(=O)(=O)c1ccc(C)cc1)c1c(O)c2ccccc2oc1=O	G9a block 50µM (no result: L3MBTL1 block)
COc1ccccc1C(=O)N/C(=C/c1cccc([N+](=O)[O-])c1)C(=O)Nc1cccc(C(=O)O)c1	JMJD2A Tudor 13µM (no result: L3MBTL1 block)
COCCCNC(=S)N/N=C/c1ccc(N(C)C)cc1Cl	none
Cc1cc(=O)[nH]c(NN=Cc2cc(Br)ccc2O)n1	JMJD2A Tudor 79.4µM (no result: L3MBTL1 block, BAZ2B inh, G9a block)
COc1ccc(CC(=O)NNC(=O)c2ccccn2)cc1	BAZ2B inh inconclusive
O=C(CSc1nc2ccccc2s1)Nc1cc(S(=O)(=O)N2CCOCC2)ccc1O	BAZ2B inh inconclusive, JMJD2A Tudor 50µM, G9a block inconclusive
COc1ccc(-c2nnc3ccc(SC(C(C)=O)C(C)=O)nn23)cc1OC	JMJD2A Tudor 20µM, G9a block 2.2µM (no result: BAZ2B inh)
CCOC(=O)c1c(NC(=O)C2CCCO2)sc2c1CCC2 (configuration not stated)	none (no result: L3MBTL1 block)
Cc1ccccc1NC(=O)c1ccc(F)c(S(=O)(=O)N(C)C2CCCCC2)c1	none (no result: L3MBTL1 block)
Nc1ccc2nc(C3CCCCC3)[nH]c2c1	BAZ2B inh 56µM, G9a block inconclusive
COc1ccc(Cn2ccnc2)cc1Br	BAZ2B inh 50µM, JMJD2A Tudor inconclusive, G9a block inconclusive (no result: L3MBTL1 block)
CCOc1ccccc1NC(=O)Cn1c(=O)n(CCCC(=O)NCCOC)c(=O)c2cc(OC)c(OC)cc21	none (no result: L3MBTL1 block)
CC(=O)c1ccc(NC(=O)CNc2cc(S(=O)(=O)N3CCOCC3)ccc2N2CCCC2)cc1	JMJD2A Tudor inconclusive, G9a block 35µM
Cc1c(C)n(Cc2ccccc2)c2ccc(C(=O)O)cc12	none (no result: L3MBTL1 block, BAZ2B inh, G9a block)
O=C(CNC(=O)c1ccco1)NCc1ccc2c(c1)OCO2	none (no result: BAZ2B inh, G9a block)
CC1=C(C(=O)Nc2ccc(F)cc2)C(c2ccc(C)o2)C2=C(CC(C)(C)CC2=O)N1 (configuration not stated)	G9a block 50µM
CCOC(=O)C1=C(C)NC(=S)NC1/C=C/c1ccccc1 (configuration not stated)	JMJD2A Tudor inconclusive
CCOC(=O)c1nc(Nc2ccc(N3CCC(C)CC3)cc2)c2ccccc2n1	HP1b chromo inh inconclusive, BAZ2B inh 40µM, JMJD2A Tudor 28µM (no result: G9a block)
CC1CCCCN1S(=O)(=O)c1ccc(C(=O)Nc2nnc(-c3ccco3)o2)cc1 (configuration not stated)	BAZ2B inh 89µM (no result: L3MBTL1 block, G9a block)
NNc1nccc(Nc2ccccc2C(=O)O)n1	L3MBTL1 block inconclusive, BAZ2B inh 25µM, JMJD2A Tudor inconclusive, G9a block inconclusive
Cc1cc(-c2ccc(C)c(S(=O)(=O)Nc3ccccc3C(F)(F)F)c2)on1	none (no result: L3MBTL1 block)
CNc1ncnc2c1ncn2[C@@H]1O[C@H](COP(=O)(O)O)[C@@H](O)[C@H]1O	none (no result: L3MBTL1 block, HP1b chromo inh, BAZ2B inh, JMJD2A Tudor)
CCOc1ccc(-c2c(C(=O)N/N=C/C3CC=CCC3)nnn2-c2nonc2N)cc1 (configuration not stated)	BAZ2B inh 79.4µM (no result: L3MBTL1 block)
Cc1c2c(nc3ccccc13)CCC(C(C)(C)C)C2 (configuration not stated)	G9a block 50µM
Cc1cc(C)nc(Nc2ccc(O)cc2)n1	none (no result: L3MBTL1 block)
Cc1cc(C)n(C)c(=O)c1C#N	none
Cc1cc(NS(=O)(=O)c2ccc(NC(=O)CSc3nc4ncc(Cl)cc4[nH]3)cc2)nc(C)n1	G9a block 45µM
Cc1ccc(NC(=O)CN2CCOCC2)cc1S(=O)(=O)N1CCCCC1	none (no result: BAZ2B inh, G9a block)
